From PubChem BioAssay
D3 ag – qHTS of D3 Dopamine Receptor Agonist: qHTS; D(3) dopamine receptor (Homo sapiens), P35462; D3R DiscoveRx beta-arrestin cells, luminescence, 90 min; max activation, %; actives 0.58% (n = 410,000); in the data active means max activation above about 30%; further: 0% is about no effect
Target sequence (P35462 whole entry, looked up): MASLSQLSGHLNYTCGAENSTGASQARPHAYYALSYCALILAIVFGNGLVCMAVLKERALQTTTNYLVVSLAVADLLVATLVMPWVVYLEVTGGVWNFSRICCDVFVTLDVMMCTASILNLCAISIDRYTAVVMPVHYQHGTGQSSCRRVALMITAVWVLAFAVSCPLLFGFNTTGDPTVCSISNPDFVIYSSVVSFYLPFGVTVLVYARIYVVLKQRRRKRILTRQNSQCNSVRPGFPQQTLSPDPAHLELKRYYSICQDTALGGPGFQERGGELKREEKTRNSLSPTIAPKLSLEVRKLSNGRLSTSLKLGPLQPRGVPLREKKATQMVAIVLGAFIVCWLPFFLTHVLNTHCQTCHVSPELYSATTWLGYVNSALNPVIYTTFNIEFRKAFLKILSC
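Agonist-mode cell screen: cells plated at 1500/well and incubated overnight at 37 °C, then exposed to library compounds for 90 min at 37 °C. Detection reagent was added for 30–60 min at room temperature, and luminescence was read.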
S2 tox – Viability Counterscreen for Primary qHTS for Inhibitors of ATXN expression | actives 0.49% (n = 400,000) | Potency, µM (series often up to 56.7 µM), actives largely listed as cytotoxic | S2 cells (HEK-293 line with an ATXN2-luciferase reporter) viability, CellTiter-Fluor protease fluorescence, 24 h; further: potency means the concentration at half of the fitted maximal effect; nearly all actives have a fitted effect of over 40% in size
ATXN2 expr inh – Primary qHTS for Inhibitors of ATXN expression | HEK-293 ATXN2-luciferase reporter, luminescence, 24 h | Potency, µM (titrated, usually from 57 µM), for inactives: at the highest dose activity change, negative = inhibition, usual class: inhibitors | actives 0.72% (n = 360,000); further: potency means the concentration at half of the fitted maximal effect; on the % scale 0 is the no-effect control and ±100 the full control effect; nearly all actives have a fitted effect of over 55% in size
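qHTS (up to 57 uM final) was run with 24 h compound exposure of reporter cells at 37 °C. Each well was multiplexed: SteadyGlo luminescence measured ATXN2-luciferase expression after a fluorogenic Gly-Phe-AFC viability readout (25 uM final).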
TGFb inhibitor – qHTS for Inhibitors of TGF-b; actives 1.2% (n = 410,000); HepG2 CAGA-GFP TGF-b/SMAD3 reporter, GFP fluorescence, 18 h; TGF-beta stimulated, 500 pg/mL final; Potency, µM (titrated, usually from 46.1 µM), inactives show at the top dose activity, negative = inhibition, usual class: inhibitors; AID 588855, 2011; further: potency means the concentration at half of the fitted maximal effect; on the % scale 0 is the no-effect control and ±100 the full control effect; nearly all actives have a fitted effect of over 65% in size
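Per well, imaged GFP fluorescence of HEPG2 CAGA-GFP cells gives the signal; cells get compound, then TGF-beta (500 pg/mL final), 18 h at 37 degrees C; %Activity versus -TGF-beta and +DMSO controls.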
HepG2 viability – qHTS for Inhibitors of TGF-b: Cytotox Counterscreen. HepG2 CAGA-GFP viability, ATP luminescence, 18 h. Potency, µM (top dose mostly 46.1 µM), inactives show at the highest dose activity change, negative = cytotoxicity, hits mostly cytotoxic. actives 0.76% (n = 410,000). AID 588856, 2011; further: potency means the concentration at half of the fitted maximal effect
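HepG2 CAGA-GFP cells (1000/well, DMEM with 1% FBS) received compound, then TGF-beta at 500 pg/mL final, and were incubated 18 hours at 37 degrees C. Viability was read by CellTiter-Glo luminescence. Media-only wells were set as complete cell-killing and DMSO as no toxicity.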
DRD3 antagonist – qHTS of D3 Dopamine Receptor Antagonist: qHTS; D(3) dopamine receptor (Homo sapiens), P35462; max response, negative = inhibition, %; actives 2.5% (n = 360,000); D3R cells, DiscoveRx beta-arrestin luminescence, antagonist mode; hits give low values; AID 652054, 2013; in the data active means max response below about -50%; inconclusive means no clear call, values can overlap the other calls; further: on the % scale 0 is the no-effect control and ±100 the full control effect
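Cells plated overnight at 1500 cells/well, then exposed to library compounds with dopamine controls for 90 minutes at 37 degrees C. DiscoveRx reagent added for 30–60 minutes at room temperature; luminescence read, quantitative HTS format.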
Numbers without * were called inactive; i = inactive; ? = inconclusive; · = no result given; ! = not active in a repeat; [ ] = remark or other dose. Rows were chosen to be rich in hits. Some 4.7% of all compounds tested hit in one or more screens of this group. Unless noted, the call rests on the fitted dose curve; in most records, active means well fitted curve in the direction sought with a large enough effect; inconclusive means small, poorly fitted or top-dose-only effect, or another doubt; inactive means no such curve, though single readings can be large; an effect the other way counts as inactive or inconclusive.

SMILES	D3 ag	S2 tox	ATXN2 expr inh	TGFb inhibitor	HepG2 viability	DRD3 antagonist
Cn1cccc1/C=N/n1c(-c2ccc(C(C)(C)C)cc2)n[nH]c1=S	-6.0	i	2.4%	-24.2%	-42.3%	-17.1
COc1ccc(C[C@@H]2CN3C(=NC[C@@H]3C)N2C[C@H](C)NC(=O)c2ccc(C)c(Br)c2)cc1	-31.8	?	-18.0%	-0.1%	-33.8%	-21.9
CCOc1ccccc1OCC1CNCCO1 (stereo unspecified)	·	i	3.0%	·	·	·
Cc1nc(C(=O)Nc2cc(F)cc(Cl)c2)sc1C1(C)CC(c2ccccc2)=NO1 (stereo unspecified)	40.9*	?	-32.7%	?	-12.1%	7.9
S=C(NCCCc1cnc[nH]1)NCCCN(Cc1ccc(Cl)cc1)c1ccc(Br)cn1	·	28.2µM*	?	?	-98.0%	·
COc1ccc(-c2cc(-c3ccccc3)nc(SCC(=O)Nc3ncc(C)s3)c2C#N)cc1	-46.3	?	-1.9%	14.0%	3.3%	-55.9*
Cc1cc(C(C)(C)C)oc1C(=O)N(CC(=O)NC1CCCC1)c1c(C)cccc1C	-13.6	?	?	?	15.8µM*	-8.4
COc1ccc([C@H]2CC(=O)C=C(c3ccc(F)cc3OCc3ccccc3)C2)cc1OC	73.4*	i	?	-12.3%	-24.9%	115.8
COc1cccc(C2CC(=O)Nc3cc4c(cc32)CCC4)c1 (stereo unspecified)	1.1	?	·	-25.0%	-17.5%	7.5
O=C(Cn1c(=O)nc(-c2ccccc2)c2ccccc21)NCc1ccc(Cl)cc1	9.5	·	·	-9.8%	-6.3%	·
COc1cccc(/C=C/c2nc(C#N)c(NC3CCCCC3)o2)c1	0.8	·	-4.1%	-6.2%	-31.4%	·
CC(=O)OCC(=O)[C@@]1(O)CC[C@H]2[C@@H]3CCC4=CC(=O)C=C[C@]4(C)[C@@H]3[C@@H](O)C[C@@]21C	·	·	-3.1%	·	·	·
CC(=O)Nc1ccn(C2COC(COC(=O)c3ccccc3)O2)c(=O)n1 (stereo unspecified)	-5.0	i	?	·	·	·
CCC(=O)NC[C@H](Cc1ccc(OCCc2nc(-c3ccccc3)oc2C)cc1)NC(C)=CC(=O)c1ccc(C(F)(F)F)cc1	·	·	21.7µM*	·	·	·
CN(C(Cc1ccc(OS(=O)(=O)c2cccc3cnccc23)cc1)C(=O)N1CCN(c2ccccc2)CC1)S(=O)(=O)c1cccc2cnccc12 (stereo unspecified)	·	·	-13.1%	·	·	·
Cc1ccc(/C=N/NC(=O)CNC(=O)c2cccs2)cc1	-7.2	i	8.6%	0.0%	-0.7%	-1.0
CN(C)S(=O)(=O)c1cccc(C(=O)NCC(=O)NC2CCN(Cc3ccccc3)CC2)c1	-20.2	i	-12.7%	-3.1%	-5.8%	-7.6
N#CC[n+]1cccc(Br)c1	·	·	·	-0.8%	2.2%	·
CC(=O)c1coc2ccc(OCCN3CCCCC3)cc12	-36.3	i	-9.7%	?	-20.1%	-83.5*
CC1(Oc2cccc(C#N)c2)CCN(Cc2ccccc2OC(F)F)C1 (stereo unspecified)	-9.6	i	0.6%	15.5%	-2.1%	-88.8*
O=C(NCCCn1ccnc1)c1nn2c(C(F)(F)F)cc(-c3ccc(Br)cc3)nc2c1Cl	-3.5	?	?	17.6%	5.62µM*	-18.6
CC(=O)Nc1cccc(C(=O)NC2CCCc3c2cnn3-c2ccc(C(C)(C)C)cc2)c1 (stereo unspecified)	33.3*	·	-17.1%	-29.5%	-29.4%	17.8
O=C1C=C(N2CCOCC2)c2ccccc2C1=O	-21.4	25.1µM*	?	5.01µM*	5.01µM*	-25.6
C/C=C(\C)CN1CCN(c2ccccc2)CC1	-6.8	i	-9.3%	7.8%	9.0%	-71.2*
COc1cc(-n2nc(C)c3c2OC(N)=C(C#N)C3c2ccccc2)c(Cl)c(Br)c1O (stereo unspecified)	-0.9	14.1µM*	-8.9%	?	-31.9%	-21.3
SMILES	D3 ag	S2 tox	ATXN2 expr inh	TGFb inhibitor	HepG2 viability	DRD3 antagonist
Cc1ccc(C23CC4CC(CC(CN)(C4)C2)C3)cc1	0.3	?	-9.3%[11.3 µM]	?	-86.7%	-7.0
O=C(O)c1ccc(Nc2ncc3c(n2)-c2ccc(Cl)cc2C(c2c(F)cccc2F)=NC3)cc1	·	·	-3.0%	·	·	·
Cc1ccc([N+](=O)[O-])c(OCCN2CCCCCC2)c1	-14.5	i	1.8%	2.2%	4.2%	-90.1*
CCOc1ccc(C(c2c(NC(=O)c3ccccc3)sc(C)c2C)N2CCN(CCO)CC2)cc1 (stereo unspecified)	-3.2	?	-8.6%	?	11.2µM*	2.2
Cc1nc(CN2CCN(C(=O)CC3(c4ccccc4Cl)CC(=O)N(C)C3=O)CC2)cs1 (stereo unspecified)	·	i	·	·	·	·
CCOc1ccc(CNC(=O)c2ccc(CSc3nc4ccncc4n3Cc3ccc(F)cc3)cc2)cc1	-17.5	?	-21.4%	?	-16.5%	·
O=C1CCC[C@@H]2C[C@@]3(C[C@@H]4CCN1[C@H]24)Nc1ccccc1NC3=NC1CCCCC1	·	·	·	?	2.3%	·
C[C@H](NCc1ccc(OCc2cccc(F)c2)cc1)C(N)=O	·	·	19.3µM*	·	·	·
OC(COc1ccc(Cl)c2ccccc12)CN1CCN(c2ccccn2)CC1 (stereo unspecified)	72.3*	i	-4.4%	?	-96.0%	5.4
Cc1ccc(NC(=O)CCN2C(=O)NC3(CCCC3)C2=O)cc1	4.4	i	-0.8%	-0.2%	-6.8%	2.9
COc1ccc(OC)c(NCc2cccn2-c2nnc(N3CCC(C)CC3)s2)c1	0.1	·	·	-2.4%	-0.6%	·
CCc1ccc(-n2c(SCc3ccccc3F)nc3[nH]ncc3c2=O)cc1	-1.0	20µM*	?	?	-108.9%	·
Fc1ccc(C(NCCc2ccc(Cl)cc2)c2nnc(-c3ccccc3)o2)c(Cl)c1 (stereo unspecified)	-2.5	i	-8.0%	?	-6.6%	·
CCN1C(=O)/C(=C\c2nc3ccccc3c(=O)n2CC)c2ccccc21	-3.7	i	-14.1%[11.3 µM]	0.4%	-12.1%	-2.6
O=C(CC1(O)C(=O)Nc2cc(Cl)cc(Cl)c21)c1ccncc1 (stereo unspecified)	-38.4	25.1µM*	?	?	-105.9%	?
